A selection: hits, their analogues and other compounds. The true share with any hit is near 10%.
G9a block = blocks human histone lysine methyltransferase G9a. Q96KQ7. G9a H3K9 monomethylation, AlphaScreen, 2 h. Potency, µM (titrated, usually from 102 µM), for inactives: at the top dose activity, negative = inhibition, most hits filed as inhibitors. hit rate 8.8% among 350,000. AID 504332; further: potency means the concentration at half of the fitted maximal effect; on the % scale 0 is the no-effect control and ±100 the full control effect; nearly all actives have a fitted effect of over 75% in size
Target sequence (Q96KQ7 913-1193 limits assumed): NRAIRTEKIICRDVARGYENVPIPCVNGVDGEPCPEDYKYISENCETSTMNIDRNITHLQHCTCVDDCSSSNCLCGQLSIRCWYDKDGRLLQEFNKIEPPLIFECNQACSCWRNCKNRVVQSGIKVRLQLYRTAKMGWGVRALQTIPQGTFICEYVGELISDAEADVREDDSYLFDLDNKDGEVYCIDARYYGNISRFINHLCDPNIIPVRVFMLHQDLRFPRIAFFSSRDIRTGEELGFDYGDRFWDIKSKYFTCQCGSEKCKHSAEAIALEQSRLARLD
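Quantitative HTS format: methyltransferase activity on a biotin-tagged H3K9 peptide is measured by AlphaScreen, using a rabbit anti-monomethyl-H3K9 antibody with streptavidin donor and anti-IgG acceptor beads. Final levels are 20 nM enzyme, 500 nM peptide, 20 uM SAM; 2 h RT.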
HP1b binding inh = HP1-beta chromodomain-methylated histone interaction inhibition; AID 540317; hit rate 0.56% among 390,000; P83916; Potency, µM (highest dose often 114 µM), for inactives: at the highest dose activity change, negative = inhibition, usual class: inhibitors; AlphaScreen HP1-beta / biotin-H3K9me3 peptide binding; further: potency means the concentration at half of the fitted maximal effect; nearly all actives have a fitted effect of over 70% in size
Target sequence (P83916 whole entry, looked up): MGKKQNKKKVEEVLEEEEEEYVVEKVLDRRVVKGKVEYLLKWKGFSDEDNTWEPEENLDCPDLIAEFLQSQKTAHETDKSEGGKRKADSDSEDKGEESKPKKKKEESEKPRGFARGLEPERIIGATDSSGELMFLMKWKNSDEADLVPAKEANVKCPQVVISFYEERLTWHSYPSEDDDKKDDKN
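AlphaScreen: HP1-beta (50 nM) preformed 30 min with biotin-H3(1-18)K9me3 peptide (50 nM) in PBS pH 7.4, 0.01% Tween-20. Compound added for 30 min at RT, then streptavidin donor/nickel chelate acceptor beads (10 ug/mL) for 30 min.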
JMJD2A Tudor inh = inhibitors of human JMJD2A Tudor domain. hit rate 4.4% among 390,000. Potency, µM (titrated, usually from 114 µM), inactives show at the top dose activity change, negative = inhibition, actives largely listed as inhibitors. AlphaScreen JMJD2A-Tudor / H3K4me3 peptide binding. AID 504339. O75164; further: potency means the concentration at half of the fitted maximal effect; on the % scale 0 is the no-effect control and ±100 the full control effect; nearly all actives have a fitted effect of over 50% in size
CtBP-E1A blk = CtBP/E1A binding inhibition | AlphaScreen GST-E1A/His-CtBP binding, 1536-well; hits give low values | activity change, % (concentration not given with the values) | hit rate 0.49% among 340,000; in the data active means activity change below about -65%; inconclusive means mostly about -30% to -63%; further: on the % scale 0 is the no-effect control and ±100 the full control effect
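Homogeneous bead-based format: GST-tagged E1A captured on glutathione donor beads, His-tagged CtBP on nickel acceptor beads; compounds precede bead addition by 2 h at 37 °C.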
BAZ2B block = blocks human BAZ2B | Q9UIF8 | AlphaScreen BAZ2B-H3K14Ac peptide displacement | hit rate 4.4% among 360,000 | Potency, µM (doses to about 114 µM), for the others: at the highest dose activity change, negative = inhibition, usual class: inhibitors; further: potency means the concentration at half of the fitted maximal effect; on the % scale 0 is the no-effect control and ±100 the full control effect; nearly all actives have a fitted effect of over 60% in size
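BAZ2B 50 nM plus b-H3(5-23)K14Ac 50 nM, PBS pH 7.4/0.01% Tween-20, 30 min RT; compound added (max 110 uM), 30 min RT; streptavidin donor/Ni-chelate acceptor beads 10 ug/mL final, 20 min dark; AlphaScreen read.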
Six1-Eya2 blk = Six1/Eya2 interaction inhibition; Q15475+O00167; AlphaScreen GST-Six1/His-Eya2 binding, biochemical; hits give low values; activity change, % (no concentration beside the values); hit rate 0.56% among 360,000; AID 651725; in the data active means activity change below about -65%; inconclusive means mostly about -30% to -63%; further: on the % scale 0 is the no-effect control and ±100 the full control effect
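AlphaScreen luminescence read after one hour at 37 °C in darkness. Pin-transferred compounds met GST-Six1 and His-Eya2 protein (5X stock 250 nM/500 nM) plus glutathione donor and Ni-chelate acceptor beads (5X, 50 ug/mL).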
An asterisk follows results filed as active; u = inconclusive; x = no result shown; [ ] = another dose, or the depositor's remark. Unless noted, the call rests on the fitted dose curve; in most records, active means well fitted inhibition curve with a large enough effect; inconclusive means small, poorly fitted or top-dose-only effect; inactive means no such curve, though single readings can be large or run the other way.

SMILES | G9a block | HP1b binding inh | JMJD2A Tudor inh | CtBP-E1A blk | BAZ2B block | Six1-Eya2 blk
On1c(-c2ccc(Cl)cc2Cl)nc2ncccc21 | 14.7% | 56.7% | -7.6% | 3.1 | -1.7% | 10.2
Cc1n[nH]c(=O)n(N=Cc2cccs2)c1=O | x | x | x | 4.5 | x | 6.3
CCOC(=O)CC(=O)CSc1nc2ccccc2c(=O)n1CCc1ccc(S(N)(=O)=O)cc1 | 16.3%[59 µM] | 15.3% | -20.7% | x | -4.5% | x
CCOCCc1nn2c(=O)cc(COC(=O)CNC(=O)c3ccc(F)cc3)nc2s1 | 0.9%[59 µM] | 49.2% | -5.7% | x | 0.2% | x
O=C(Nc1ccc2c(c1)OCCO2)c1cccnc1 | -0.7%[59 µM] | 30.4% | 89.1µM* | -5.1 | u | -0.2
COc1ccc(S(=O)(=O)N2CCN(Cc3c[nH]c4ccccc34)CC2)cc1 | -17.1% | 3.2% | -33.2% | -7.2 | -36.8% | -9.7
Oc1ccc(N=C/C=C/c2cccc(Br)c2)cc1-c1nc2ccccc2s1 | 7.94µM* | -15.4% | u | -23.7 | u | -19.3
O=C(NNc1c(Cl)cccc1Cl)c1sc2ccccc2c1Cl | x | 32.8% | u | x | x | x
CN(C)CCNc1cccc2sc3ccc(O)cc3c(=O)c12 | x | x | x | -66.7* | x | u
Nc1ccc(Oc2ccc3nc(-c4ccccc4)c(-c4ccc([N+](=O)[O-])cc4)nc3c2)cc1 | 31.6µM* | -35.8% | u | u | u | u
CCCCCC(=O)Nc1nc(C)c(-c2csc(Nc3ccc(Cl)cc3)n2)s1 | 41.5%[0.501 µM] | -22.3% | u | x | u | -4.6
CN(CCCC(=O)Nc1ccccc1F)S(=O)(=O)c1ccc(F)cc1 | 0.4% | 31.1% | 0.0% | 5.5 | 4.0% | 0.9
O=C(NCc1ccccc1Cl)c1ccc2c(O)c(S(=O)(=O)c3ccccc3)c(=O)[nH]c2c1 | u | 25.7% | -9.2% | x | u | x
O=C(Oc1c(CN2CCOCC2)cc(Cl)c2cccnc12)c1ccccc1 | 12.0%[59 µM] | 30.5% | u | -78.3* | 25.1µM* | u
COc1ccc(C(=O)Nc2ccc3nc(N4CCOCC4)sc3c2)cc1OC | -6.9%[12.7 µM] | 30.7% | -0.3% | -1.7 | 3.5% | -5.0
CC1CCC(NC(=O)C2CCN(S(=O)(=O)c3ccc4nc5c(c(C(=O)O)c4c3)CC(C)CC5)CC2)CC1 (configuration not stated) | 50.1µM* | 17.0% | -6.1% | x | -16.2% | -5.5
C[C@]1(c2ccccc2)OC(C(=O)O)=CC1=O | -45.7%[12.7 µM] | x | x | x | x | x
Cc1ccc(/C=N/N2CCCCC2)o1 | u | 1.5% | -7.1% | -24.1 | -15.9% | -2.2
O=C(CCS(=O)(=O)c1ccc(Br)cc1)N1CCN(c2ccc(Cl)cc2)CC1 | 10.8%[59 µM] | 23.3% | -12.9% | 11.0 | 3.3% | 0.5
CC1CCN(S(=O)(=O)c2ccc3c(c2)N(CC(=O)Nc2ccc(F)c(Cl)c2)C(=O)CO3)CC1 | 5.7%[59 µM] | 55.9% | 0.0% | x | 1.4% | x
COc1ccccc1NC(=O)CC(C)n1nc(C)cc1C (configuration not stated) | 2.5%[59 µM] | 32.1% | -13.7% | x | -11.7% | x
NC(=O)COC(=O)c1ccc(Cl)c(S(=O)(=O)N(Cc2ccccc2)c2ccc(Cl)cc2)c1 | u | -9.5% | u | -3.9 | -0.7% | -6.5
COc1cc(CCC(=O)Nc2nnc(-c3cccnc3)s2)cc(OC)c1OC | 39.8µM* | -9.8% | -20.0% | -14.7 | -5.3% | -13.4
O=C(NC(Nc1nc2ccccc2s1)(C(F)(F)F)C(F)(F)F)c1ccccc1 | 22.4%[59 µM] | 32.1% | -13.0%[57.1 µM] | -7.5 | -16.1% | 9.3
CCC(CC)c1nnc(NC(=O)C2CC(=O)N(CCc3ccc(F)cc3)C2)s1 (configuration not stated) | 3.16µM* | u | -19.2% | 3.1 | u | -8.2
SMILES | G9a block | HP1b binding inh | JMJD2A Tudor inh | CtBP-E1A blk | BAZ2B block | Six1-Eya2 blk
CC(=O)c1ccc(C#CC(C)(C)O)s1 | 12.6µM* | 36.5% | -21.2% | 0.3 | -3.7% | 11.1
COc1ccc(-c2c3c(=O)n(C)c(=O)n(C)c3cn2-c2ccc(O)cc2)cc1 | -5.5%[12.7 µM] | u | -32.4% | -16.2 | 79.4µM* | -1.6
Cc1ccc(C(=O)n2nc(C)c(S(=O)(=O)N3CCOCC3)c2C)cc1C | 7.7%[59 µM] | 33.8%[57 µM] | -15.3% | x | -15.2% | x
COc1ccc2c(c1)cc1c(=O)n(CC(=O)NC(C)C)nc(C)n12 | 6.3%[59 µM] | 29.5% | -1.5% | x | -1.3% | x
Cc1c(C(=O)Nc2ccccc2[N+](=O)[O-])csc1-c1ccccc1 | 25.1µM* | 28.2µM* | u | u | 11.2µM* | u
N=C(CC(O)COc1ccccc1-c1ccccc1)N1CCCCC1 (configuration not stated) | 23.8%[59 µM] | x | x | x | x | x
Cc1n[nH]c(=S)n1/N=C/c1ccccc1 | 10µM* | 23.6% | 3.98µM* | 6.9 | -7.4% | 6.0
CCOC(=O)COc1ccc2c3c(c(=O)oc2c1C)CCC3 | -2.4%[12.7 µM] | 41.1% | -0.3% | 4.1 | -1.2% | -24.2
CCOC(=O)c1c(C)n(-c2ccc(C)cc2)c2ccc(OCC(O)CNCCCO)cc12 (configuration not stated) | 8.91µM* | -21.1% | u | -17.7 | u | -6.9
Cc1ccc2c(c1)sc[n+]2Cc1ccccc1 | u | 20.6% | 28.2µM* | 1.7 | 70.8µM* | -15.2
Cc1ccc(-c2csc(NC(=O)CSc3nc4ccccc4c(=O)n3CCCN(C)C)n2)cc1 | 39.8µM* | u | 44.7µM* | -7.9 | u | -13.6
O=C(COC(=O)c1cnccn1)c1ccc([N+](=O)[O-])cc1 | 25.1µM* | 4.9% | -14.9% | -11.3 | u | -5.6
CCn1c(C)c(/C=N/Nc2nc3ccccc3s2)c2ccccc21 | 39.8µM* | u | 31.6µM* | -21.6 | 15.8µM* | -26.2
O=C(N/N=C/c1ccc(C(=O)O)cc1)C1=NNC(c2ccccc2)(c2ccccc2)C1 | -0.1% | 35.2% | 79.4µM* | x | u | 4.8
COc1ccc(NC(=O)Cc2ccccc2F)cc1S(=O)(=O)N1CCCCC1 | 0.316µM* | 43.0% | 1.0% | 4.0 | 0.5% | 6.4
Cc1ccc(CNC(=O)C(=O)NCC(c2cccs2)S(=O)(=O)c2ccc(C)cc2)cc1 (configuration not stated) | u | 36.3% | -16.6% | x | -5.2% | x
CCOC(=O)C1(Cc2cccc(OC)c2)CCN(Cc2cccc(OC)c2OC)CC1 | -0.4% | 25.5% | -6.0%[11.4 µM] | x | -20.1% | -0.7
CCCCOc1ccc(Cn2c(=O)sc3ccccc32)cc1OC | 89.8%[59 µM] | 101.9% | 68.0% | x | 94.8% | x
CCN(c1ccccc1)S(=O)(=O)c1ccc(Cl)c(NC(=O)CN2CCCCCC2)c1 | -108.8%[59 µM] | 22.4µM* | 0.708µM* | -2.0 | 50.1µM* | 6.5
